D1 antag – Antagonist of Human D 1 Dopamine Receptor: qHTS. 360,000 compounds, 3.2% hits. HEK293 TREx D1 cells, calcium flux, dopamine EC80; stronger effect = lower value. activity change, negative = inhibition, % at 10 µM. D(1A) dopamine receptor (Homo sapiens), P21728; in the data active = activity change below about -30%
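Allosteric or orthosteric antagonism assessed as attenuation of the calcium response to EC80 dopamine, added 180 s after compound, in induced HEK293 Trex D1 cells loaded with no-wash calcium dye.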
USP1-UAF1 inh – Inhibitors of USP1/UAF1: Primary Screen | Potency, µM (highest dose often 57.1 µM), actives largely listed as inhibitors | Ubiquitin carboxyl-terminal hydrolase 1 (Homo sapiens), O94782 | 390,000 compounds, 0.23% hits | recombinant USP1/UAF1, Ub-Rhodamine cleavage fluorescence; active = well fitted inhibition curve with a large enough effect; inconclusive = small, poorly fitted or top-dose-only effect; inactive = no such curve, though single readings can be large or run the other way; note: nearly all actives have a fitted effect of over 60% in size
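1 nM enzyme complex + cpd, 15 min RT; start with Ub-Rho 150nM final; kinetic fluorescence ex 480/em 540, 6 reads q60 s. Buffer 50mM HEPES pH 7.8, 0.5mM EDTA, 0.1 mg/ml BSA, 1mM TCEP, 0.01% Tween-20.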
D1 ag – Allosteric Agonists of the Human D1 Dopamine Receptor: qHTS. AID 504660, 2011. D(1A) dopamine receptor (Homo sapiens), P21728. activation, % at 2 µM. HEK293 T-REx D1 cells, calcium flux, agonist mode. 360,000 compounds, 1% hits
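Tetracycline-induced HEK293 TREx D1 cells, force-coupled to calcium signalling, were dye-loaded with a no-wash calcium kit. Compound was pin-added after a 10 s baseline. Fluorescence was read kinetically at 1 cycle/s for 180 s, with calcium rises flagged as agonism.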
TRHR PAM – qHTS for Small Molecule Agonists and Allosteric Enhancers of Human TRH Receptor: Primary Screen for Enhancers; Thyrotropin-releasing hormone receptor (Homo sapiens), P34981; TRHR cells, fluo-8 calcium fluorescence, EC20 TRH enhancement; enhancement, % at 2 µM; 360,000 compounds, 0.66% hits; AID 493056, 2011; in the data active = enhancement above about 30%
Target sequence (P34981 whole entry, looked up): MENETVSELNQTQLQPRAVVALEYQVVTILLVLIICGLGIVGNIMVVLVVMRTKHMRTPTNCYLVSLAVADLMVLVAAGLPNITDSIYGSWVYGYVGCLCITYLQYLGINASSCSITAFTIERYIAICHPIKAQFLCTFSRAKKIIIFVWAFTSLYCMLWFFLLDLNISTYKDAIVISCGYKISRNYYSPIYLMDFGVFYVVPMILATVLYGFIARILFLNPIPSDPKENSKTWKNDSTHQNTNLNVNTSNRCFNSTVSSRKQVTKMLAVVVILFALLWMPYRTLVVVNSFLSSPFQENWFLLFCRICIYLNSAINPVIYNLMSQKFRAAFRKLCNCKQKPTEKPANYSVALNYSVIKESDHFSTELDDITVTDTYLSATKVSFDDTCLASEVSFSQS
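Enhancer read-out: after compound pinning and an initial kinetic agonist-mode read, an EC20 of TRH (10 nM final) was injected and fluo-8 calcium signal (Ex 480/Em 530) followed at 1 s/cycle for 100 cycles in TRHR-expressing cells.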
D1 PAM – Potentiators of Human D1 Dopamine Receptor: qHTS | D(1A) dopamine receptor (Homo sapiens), P21728 | HEK293 TREx D1 cells, calcium flux, dopamine EC20 potentiation | potentiation, % at 10 µM | 360,000 compounds, 0.036% hits | AID 504651, 2011; in the data active = potentiation above about 30%
TRHR agonist – qHTS for Small Molecule Agonists and Allosteric Enhancers of Human TRH Receptor: Primary Screen for Agonists | Thyrotropin-releasing hormone receptor (Homo sapiens), P34981 | TRHR cells, calcium flux fluo-8, FDSS agonist mode | activation, % at 2 µM | 360,000 compounds, 0.18% hits | AID 493084, 2011
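Agonist-mode FDSS calcium read (Ex 480/Em 530, 1 s cycles) in 1536-well TRHR cells with fluo-8 dye, after 10-cycle baseline and 23 nL compound addition; TRH at EC20 (10 nM final) added afterwards for the enhancer phase.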
Each line names hits and unclear results; the compound was inactive in the other large screens; ! = not active in a repeat. Rows were chosen to be rich in hits. Some 4.4% of all compounds tested hit in one or more screens of this group. Cut-off read from the data, not from the text of the source, unless noted: active = activation above about 30%; inactive = the rest.

N#C/C(=C\c1ccc(F)cc1)C(=O)NCC1CCCO1 (configuration not stated)	none
O=C(NCCN1C(=O)S/C(=C\c2ccc(Cl)c([N+](=O)[O-])c2)C1=O)C1=COCCO1	D1 antag -57
CN(C)CCCN(C(=O)c1nc2ccccc2s1)c1nc2ccc(F)cc2s1	none (no result: D1 antag, D1 ag, TRHR PAM, D1 PAM, TRHR agonist)
Cc1noc(NS(=O)(=O)c2ccc(NC(=O)Nc3ccc(Cl)c(Cl)c3)cc2)c1C	D1 antag -47, USP1-UAF1 inh inconclusive, D1 ag 33
COc1cccc(CNC(=O)c2ccc(Cl)c(NC3=NC4CS(=O)(=O)CC4S3)c2)c1 (configuration not stated)	D1 antag -90
N#CC1=C(Nc2ccccc2)SC=C(c2ccc(Cl)c(Cl)c2)N=C1N1CCOCC1	D1 antag -59.7
c1ccc2[nH]c(SCc3cn4cccnc4n3)nc2c1	TRHR PAM 34
COc1ccc(OC)c(NC(=O)c2ccc(-c3nc(CSc4ccccc4)c(C)o3)cc2)c1	D1 antag -32, USP1-UAF1 inh inconclusive
CC1(c2ccc(OC(F)F)cc2)NC(=O)N(CC(=O)Nc2ccc3c(c2)OCO3)C1=O (configuration not stated)	D1 antag -60.2, D1 ag 65.9
CSc1ccc2c(c1)C(N1CCN(C)CC1)Cc1ccccc1S2 (configuration not stated)	D1 antag -86.9
CCOc1cc(/C=N/n2cnnc2)cc(Br)c1O	D1 antag -92
Cc1ccc(/C=C2\SC(=S)N(CCC(=O)NCCCN3CCOCC3)C2=O)cc1	none (no result: D1 PAM)
CSc1nnc2c3ccccc3n(Cc3ccccc3)c2n1	D1 antag -56.5
O=C1C=C(Nc2cccc3cccnc23)c2ccccc2C1=O	USP1-UAF1 inh 17.8µM
Cc1ccc(S(=O)(=O)c2cn(C)c3cc(N4CCOCC4)c(F)cc3c2=O)cc1	none
Cc1nc(Nc2ccc(Cl)c(Cl)c2)sc1C(=O)Nc1ccccc1	D1 antag -52
Cc1cc(C)nc(NC2=NCC(=O)N2c2cc(Cl)cc(Cl)c2)n1	none
CCOc1ccc(NC(=O)c2c(Nc3ccc(OC)cc3OC)sc(C(=O)c3ccc(Cl)cc3)c2N)cc1	D1 ag 49
CCC(C)NC(=O)COC(=O)c1cc([N+](=O)[O-])ccc1Sc1nc(C)cs1 (configuration not stated)	none
Cc1ccc(Nc2nc(N)nc(CSc3nccn3C)n2)c(C)c1	D1 antag -32.9
O=C(NCC1CCCO1)c1c(O)c2cccc3c2n(c1=O)CCC3 (configuration not stated)	D1 antag -53
O=C(NC1CCCCC1)c1ccc(CSc2nc3cccnc3n2Cc2ccccc2)cc1	USP1-UAF1 inh inconclusive
COC(=O)c1ccc(C)c(NC(=O)CCSc2ccc(Cl)cc2)c1	none
Cc1cc(=O)oc2c3c(cc(OCC(=O)NCc4ccncc4)c12)OC(C)(C)CC3	none
OCc1ccccc1OCCCN1CCC(Cc2ccccc2)CC1	D1 antag -39
Cc1cc(/C=C2\SC(=S)N(Cc3ccco3)C2=O)c(C)n1-c1ccccc1	USP1-UAF1 inh inconclusive, D1 ag 30.7
O=C(CSc1nc(-c2ccccc2)cn1-c1ccccc1F)Nc1ccc(F)cc1	none
O=C(Cc1ccc(Cl)cc1)OCc1nnc(-c2ccccc2)o1	none

Assay outcomes as filed in PubChem BioAssay.
